# Pf growth 96h: Primary qHTS for delayed death inhibitors of the malarial parasite plastid, 96 hour incubation | P. falciparum luciferase reporter growth, 96 h | Potency, µM (titrated, usually from 28.7 µM), for inactives: at the highest dose activity change, negative = inhibition, most hits filed as inhibitors | actives 6.9% (n = 320,000); also: potency is read from the fitted curve at half-maximal effect; % is scaled to controls: 0 for no effect and ±100 for the full control effect
#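 Plates of compound plus infected erythrocytes (2% hematocrit, 0.05% parasitemia final) incubate 96 hours, 37 C, 5% CO2. Detection reagent added; reduced luminescence from the parasites' luciferase reporter flags inhibition.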
# Shiga toxin inh: A qHTS for Small Molecule Inhibitors of Shiga Toxin; Vero cells, Shiga toxin protein synthesis inhibition reporter; inhibition, % at 38.7 µM; actives 9.2% (n = 290,000); in the data active = inhibition mostly above about 28%, no sharp cut-off; inactive = mostly below about 43%; also: 0% is about no effect
# CHX counter: Cycloheximide Counterscreen for Small Molecule Inhibitors of Shiga Toxin | cell reporter, cycloheximide protein synthesis inhibition counterscreen | max response, % | actives 12% (n = 300,000) | AID 2314, 2010; in the data active = max response mostly above about 13%, no sharp cut-off; inactive = mostly below about 14%; also: read at 38.3 µM for the half of the compounds with a filed dose; 0% is about no effect
# AMA1 RON2 block: qHTS for Inhibitors of AMA1-RON; Towards Development of Antimalarial Drug Lead: Primary Screen | Plasmodium falciparum AMA1 (3D7) - RON2 peptide interaction | AlphaScreen AMA1-biotinylated RON2 peptide binding | actives 0.2% (n = 360,000) | Potency, µM (doses to about 58.2 µM), without a hit: at the highest dose activity change, negative = inhibition, most hits filed as inhibitors;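 also: potency is read from the fitted curve at half-maximal effect; 0% = vehicle wells and -100% = peptide control; nearly all actives have a fitted effect of over 45% in size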
#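 AMA1 (3D7) with his tag at 25 nM final met compounds first, then biotinylated RON2 peptide at 25 nM; detection used donor plus acceptor beads, 10 µg/mL apiece, read by AlphaScreen after 30 min at room temperature.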
# Pf growth 48h: Primary qHTS for delayed death inhibitors of the malarial parasite plastid, 48 hour incubation; actives 5.9% (n = 310,000); Potency, µM (top dose mostly 28.7 µM), without a hit: top-dose activity change, negative = inhibition, hits mostly inhibitors; P. falciparum luciferase growth in erythrocytes, 48 h; AID 504832, 2011; also: potency is read from the fitted curve at half-maximal effect; % is scaled to controls: 0 for no effect and ±100 for the full control effect
#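 Firefly luciferase activity from engineered P. falciparum reports growth; inhibitors lower the luminescent signal. Cultures contained 2% hematocrit erythrocytes at 0.1% final parasitemia.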
# SARS PLP yeast: qHTS of Yeast-based Assay for SARS-CoV PLP | S. cerevisiae expressing SARS-CoV PLpro, growth rescue | Potency, µM (titrated, usually from 32.9 µM), inactives show top-dose activity, positive = growth rescue, usual class: activators | actives 0.19% (n = 330,000); calls by dose curve; also: potency is read from the fitted curve at half-maximal effect; 0% is about no effect; nearly all actives have a fitted effect of over 55% in size
# Starred values were filed as active, the others as inactive; ? = inconclusive; . = no result shown; [ ] = remark or other dose. Compounds with a hit are over-represented: about 19% of the library has one in this group of screens. Unless noted, calls follow the shape of the dose curve; as a rule, active = well fitted curve in the direction sought with a large enough effect; inconclusive = small, poorly fitted or top-dose-only effect, or another doubt; inactive = no such curve, though single readings can be large; an effect the other way counts as inactive or inconclusive.
SMILES,Pf growth 96h,Shiga toxin inh,CHX counter,AMA1 RON2 block,Pf growth 48h,SARS PLP yeast
O=C(NCc1ccccc1)c1ccc(-c2ccc(F)cc2)o1,.,58.9*,25.2*,-13.5%,11.6%,-8.1%
Cc1[nH]nc(-c2ccc(O)c(C)c2O)c1-c1cnn(-c2ccccc2)c1,.,-7.7,-4.4,14.7%,-11.8%,-8.9%
COc1ccccc1-c1coc2cc(O)cc(O)c2c1=O,.,61.1*,29.6*,-6.2%,4.1%,-16.9%
CCc1ccc(NC(=O)CSc2nnnn2C)cc1,15.3%,78.1*,56.5*,0.0%,141.4%,-2.4%
CN(CC(=O)Nc1ccccc1Cl)C(=O)COC(=O)c1nc(Cl)c(Cl)c(Cl)c1Cl,0.0%,52.5*,45.2*,-16.5%,-4.5%,-4.3%
Cc1ccc(S(=O)(=O)N2CCCCC2)cc1NC(=S)NC(=O)c1ccco1,4.15µM*,16.4,8.0,18.4%,?,-0.9%
COCCN1C[C@@H](CO)O[C@@H](n2cnc3c(NCc4ccncc4)ncnc32)C1,.,.,.,27.7%,.,.
CC(C)c1ccc(NC(=O)c2csnn2)cc1,.,42.2*,29.8*,0.6%,184.2%,-2.6%
O=C(O)c1ccc(O)c2ncccc12,?,.,.,.,?,-2.9%
CN(C)c1ccc(NC(=O)C2C3C=CC(C3)C2C(=O)O)cc1 (stereo unspecified),?,66.4*,19.7*,-9.4%,2.62µM*,0.4%
c1ccc2c(c1)oc1c(Nc3ccc4c(c3)OCO4)ncnc12,150.9%,100.3*,45.3*,-11.0%,101.3%,-0.3%
CCN1CCN(C2=C(NS(=O)(=O)c3ccc(NC(C)=O)cc3)C(=O)c3ccccc3C2=O)CC1,10.4µM*,-2.4,21.8,-14.0%,?,-1.8%
Cc1ccc(C2=NN(C(=O)CSc3nc4ncc(Cl)cc4[nH]3)C(c3ccco3)C2)cc1 (stereo unspecified),11.7µM*,27.3,14.4*,8.1%,-13.1%,-14.2%
COC(=O)C1=C(C)N(Cc2ccccc2)C(=NCc2ccco2)N[C@H]1c1ccc(Br)cc1,.,-5.5,-5.2,.,.,.
O=C(CSCc1ccccc1)Nc1cc([N+](=O)[O-])ccc1F,5.22µM*,-7.2,1.2,3.3%,-16.2%,0.4%
CCCCCCN1C[C@H](O)[C@@H](n2cc(C3CC3)nn2)C[C@@H]1c1ccc(C)cc1,.,.,.,-10.8%,.,.
CC(C)N(C(=O)[C@H]1CC(CC(=O)NCC23CC4CC(CC(C4)C2)C3)C(=O)N2CCc3c([nH]c4ccccc34)[C@]12C)C(C)C (stereo partly specified),.,.,.,-0.8%,.,-1.0%
CCCCCC(=O)Nc1ccc(S(=O)(=O)Nc2nccnc2OC)cc1,2.33µM*,-13.0,-1.3,-0.6%,-8.5%,0.6%
COc1ccc(NC(=O)COC(=O)Cn2cnc3ccccc32)cc1,.,.,.,-4.7%,.,-5.8%
Cc1cc(S(=O)(=O)NCCN2CCOCC2)ccc1Cl,-3.1%,-6.1,-7.8,-4.8%,.,0.3%
Cc1c(C(=O)N2CCN(c3ccccn3)CC2)sc2ncnc(N3CCN(c4ccccc4)CC3)c12,.,.,.,-2.3%,.,.
CCc1ccc(NC(=O)c2cc(CC(C)C)on2)cc1,?,38.9*,32.9*,-1.2%,88.2%,4.4%
CCOc1ccc2nc(SCC(=O)NCc3ccccc3)[nH]c2c1,?,.,-2.9,1.4%,?,4.9%
CCCOC(=O)c1ccc(-c2c(C)noc2-c2ccc(OC)cc2O)o1,.,-17.3,-1.1,-9.7%,0.738µM*,-11.9%
O=C(NC(=S)Nc1cc([N+](=O)[O-])ccc1Cl)c1ccccc1,.,62.3*,41.2*,-7.4%,.,8.0%
SMILES,Pf growth 96h,Shiga toxin inh,CHX counter,AMA1 RON2 block,Pf growth 48h,SARS PLP yeast
CC(=O)N1SC(N)=NC1c1ccccc1 (stereo unspecified),.,64.4*,18.9,-0.5%,1.5%,9.1%
CC(C)CCC1=NN(C(=O)c2ccco2)C(O)(C(F)(F)F)C1 (stereo unspecified),?,22.5,28.0,62.4%,?,-0.9%
Cc1nc2ccc(S(=O)(=O)Nc3cccc(-c4nc5cccnc5s4)c3)cc2s1,-18.9%,15.6,6.6,-11.3%,19.5%,-27.5%
Cc1cccc(CN2CCC(Oc3ccc(C(=O)N4CCCC4)cc3)CC2)n1,2.33µM*,-5.2,-1.3,27.9%,?,-4.1%
Cc1ccc(NC(=O)CNC(=O)N2CC(=O)Nc3ccccc32)cc1F,18.2%,-4.2,-2.0,0.0%,9.3%,1.1%
O=C(O)c1ccccc1N/N=C/c1cc(Br)cc(Br)c1O,352.5%,126.5*,37.4*,-23.8%,168.6%,-2.4%
O=C(C(Br)=Cc1ccccc1)c1ccccc1,.,.,.,12.8%,.,.
CCCCCn1c(=N)c(S(=O)(=O)c2ccc(Cl)cc2)cc2c(=O)n3cccc(C)c3nc21,11.8%,16.3,-4.8,5.8%,1.85µM*,2.8%
O=c1cc(-c2ccccc2)nc(SCc2ccc(F)cc2)[nH]1,250.0%,-7.7,-1.0,-9.9%[2.32 µM],-7.3%,-12.2%
COc1cc(NC(=O)c2ccc(Cl)cc2Cl)ccc1NC(=O)c1cccs1,44.2%,12.9,-1.7,-5.5%,40.3%,0.4%
CCOc1ccc(NC(=O)CN(C)C(=O)c2cc(-c3ccc(OC)cc3)nc3ccccc23)cc1OCC,7.38µM*,.,.,-9.4%,9.28µM*,-0.9%
CCc1cccc(NC(=O)CNC(=O)N2CC(=O)Nc3ccccc32)c1,31.0%,-1.9,26.0*,-8.2%,24.7%,-1.6%
CCc1ccc(NC(=O)c2noc3c2CCC3)cc1,?,27.6,24.7*,-19.2%,.,-7.1%
O=C(COC(=O)c1ccccc1Br)NCc1ccccc1,-8.7%,37.5,24.3*,-12.2%[11.6 µM],15.4%,-6.9%
CCn1c(CCNC(=O)c2cccs2)nnc1SCC(=O)Nc1nc(-c2ccccc2)cs1,?,33.1,2.2,-13.0%,11.7µM*,8.0%
CCOC(=O)CNC(=O)CSc1ncnc2c1cnn2-c1ccc(C)cc1,8.28µM*,-4.0,0.4,-8.1%,15.4%,-0.3%
CC(=O)c1c(C)[nH]c(C(=O)CSc2nc3ccc(C)cc3[nH]2)c1C,?,16.0,8.4,-5.9%,?,4.1%
O=[N+]([O-])c1cccc(C2(O)COc3ccccc3O2)c1 (stereo unspecified),63.7%,-2.8,6.9,-14.5%,25.5%,0.4%

# Source: PubChem BioAssay
